Usually inhibition stands for the drop in the measured response relative to a control, in per cent.

The values below come from PubChem BioAssay.

Values without a mark were called inactive. For some of these results: Potency and affinity values are given separately. The source made the active and inactive calls. Unless noted, how the calls were made is not given here.

Assay [1] can be described thus: antimalarial activity against Dd2 strain (AID 2302;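 active means growth inhibition above 50% at the single 2 µM test dose, taken to imply half-maximal potency below 2 µM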;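 further: 0% = DMSO untreated growth and 100% = chloroquine plus artemisinin killed control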). As to conditions: P. falciparum Dd2 in RBCs, LDH growth readout, 72 h; at 2 µM; active compounds read high.
Assay [2] in a line: human hepatoma cell viability loss – ATP luminescence, cytotoxicity control for P. falciparum antimalarial project, primary screen (AID 2303;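 active means inhibition above 50%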;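 further: 0% = DMSO wells and 100% = digitonin-killed cells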). The settings on record: HepG2 viability, 24-48 h, at 10 µM, active compounds read high.
The target of assay [3] is L-lactate dehydrogenase (Plasmodium falciparum (isolate CDC / Honduras)) (UniProt Q27743). Put plainly: PfLDH activity inhibition – cell lysate, 3D7 strain, counter-screen for P. falciparum growth inhibition project (AID 2304).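 Further: 0% = vehicle and 100% = reference inhibitor.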 As to conditions: P. falciparum 3D7 crude extract, LDH APAD/NBT absorbance; at 2 µM; active compounds read high.
A short description of assay [4]: inhibition of 3D7 malaria parasite growth – strain 3D7 (AID 2306).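 Further: 0% = DMSO wells and 100% = chloroquine plus artemisinin control wells.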 The settings on record: P. falciparum 3D7 erythrocytic growth, LDH absorbance, 72 h; at 2 µM; active compounds read high.
Assay [5] has as its target Calcium-dependent protein kinase 1 (Plasmodium falciparum (isolate 3D7)) (UniProt P62344). Put plainly: PfCDPK1 kinase inhibitors, biochemical, TCAMS library (AID 1159585; cut-off not given, nearly all actives have IC50 up to about 0.98 µM;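 further: inhibitors leave more ATP so luminescence rises with inhibition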). As to conditions: recombinant PfCDPK1, Kinase-Glo ATP depletion luminescence.
Assay [6] concerns the target Plasmodium falciparum protein kinase 6 (PK6, PF3D7_1337100) (UniProt Q8IDW1). Put plainly: PfPK6 kinase inhibitors, biochemical, TCAMS library (AID 1159586). The settings on record: recombinant PfPK6, Kinase-Glo ATP depletion luminescence. A general note: In Kinase-Glo more light means more ATP remaining.
Assay [7] concerns the target Protein kinase 7 (PK7), Plasmodium falciparum 3D7 (PF3D7_0213400) (UniProt Q7YTF7). Put plainly: inhibition of Plasmodium PK7 catalytic activity – biochemical, TCAMS antimalarial set, Kinase-Glo luminescence (AID 1159587). The settings on record: recombinant PfPK7, Kinase-Glo ATP depletion luminescence.
In assay [8] the target is Calcium-dependent protein kinase 4 (Plasmodium falciparum (isolate 3D7)) (UniProt Q8IBS5). Description: PfCDPK4 kinase inhibitors, biochemical, TCAMS library (AID 1159588; cut-off not given, nearly all actives have IC50 up to about 0.91 µM). As to conditions: recombinant PfCDPK4, Kinase-Glo ATP depletion luminescence.
Chain of Calcium-dependent protein kinase 4 (Plasmodium falciparum (isolate 3D7)) (Q8IBS5 whole entry, looked up): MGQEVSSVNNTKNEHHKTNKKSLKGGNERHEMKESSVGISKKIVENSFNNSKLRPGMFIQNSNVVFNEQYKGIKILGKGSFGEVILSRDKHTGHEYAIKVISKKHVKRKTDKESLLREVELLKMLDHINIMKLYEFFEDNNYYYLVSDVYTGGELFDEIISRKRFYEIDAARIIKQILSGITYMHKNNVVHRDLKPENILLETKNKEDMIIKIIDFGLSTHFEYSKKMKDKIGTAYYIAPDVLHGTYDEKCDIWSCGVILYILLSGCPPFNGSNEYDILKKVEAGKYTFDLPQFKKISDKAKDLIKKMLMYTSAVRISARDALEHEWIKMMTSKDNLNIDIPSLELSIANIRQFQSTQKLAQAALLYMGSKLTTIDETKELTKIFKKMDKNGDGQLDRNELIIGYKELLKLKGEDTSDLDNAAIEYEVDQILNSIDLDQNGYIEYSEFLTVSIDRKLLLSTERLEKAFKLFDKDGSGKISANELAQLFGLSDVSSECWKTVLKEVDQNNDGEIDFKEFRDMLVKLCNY

Chain of L-lactate dehydrogenase (Plasmodium falciparum (isolate CDC / Honduras)) (Q27743 whole entry, looked up): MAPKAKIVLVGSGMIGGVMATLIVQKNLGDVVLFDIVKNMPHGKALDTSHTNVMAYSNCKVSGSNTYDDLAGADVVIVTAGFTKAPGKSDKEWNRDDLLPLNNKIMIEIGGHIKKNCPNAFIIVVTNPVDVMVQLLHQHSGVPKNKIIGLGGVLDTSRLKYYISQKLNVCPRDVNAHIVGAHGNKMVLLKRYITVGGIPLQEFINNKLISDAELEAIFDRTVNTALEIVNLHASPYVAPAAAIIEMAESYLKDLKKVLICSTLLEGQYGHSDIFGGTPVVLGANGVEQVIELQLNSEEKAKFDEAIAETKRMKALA
Chain of Protein kinase 7 (PK7), Plasmodium falciparum 3D7 (PF3D7_0213400) (Q7YTF7 1-343): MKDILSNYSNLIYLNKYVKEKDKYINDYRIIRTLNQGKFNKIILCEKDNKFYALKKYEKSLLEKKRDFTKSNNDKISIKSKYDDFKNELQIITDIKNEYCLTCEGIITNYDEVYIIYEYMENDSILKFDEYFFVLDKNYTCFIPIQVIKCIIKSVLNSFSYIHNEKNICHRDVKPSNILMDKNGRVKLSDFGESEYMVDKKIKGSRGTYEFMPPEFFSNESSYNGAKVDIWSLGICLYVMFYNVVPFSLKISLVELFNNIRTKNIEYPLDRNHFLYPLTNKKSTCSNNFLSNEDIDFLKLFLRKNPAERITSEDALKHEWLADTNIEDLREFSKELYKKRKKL
Chain of Plasmodium falciparum protein kinase 6 (PK6, PF3D7_1337100) (Q8IDW1 1-305): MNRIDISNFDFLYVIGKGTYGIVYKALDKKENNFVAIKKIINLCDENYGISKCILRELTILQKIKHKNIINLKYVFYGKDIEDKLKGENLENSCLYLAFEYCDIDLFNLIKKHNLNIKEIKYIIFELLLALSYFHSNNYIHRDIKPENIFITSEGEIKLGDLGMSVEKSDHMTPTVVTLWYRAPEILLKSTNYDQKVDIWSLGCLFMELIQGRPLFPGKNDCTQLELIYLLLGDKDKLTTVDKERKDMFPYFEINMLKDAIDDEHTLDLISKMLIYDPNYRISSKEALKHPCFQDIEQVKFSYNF
Chain of Calcium-dependent protein kinase 1 (Plasmodium falciparum (isolate 3D7)) (P62344 whole entry, looked up): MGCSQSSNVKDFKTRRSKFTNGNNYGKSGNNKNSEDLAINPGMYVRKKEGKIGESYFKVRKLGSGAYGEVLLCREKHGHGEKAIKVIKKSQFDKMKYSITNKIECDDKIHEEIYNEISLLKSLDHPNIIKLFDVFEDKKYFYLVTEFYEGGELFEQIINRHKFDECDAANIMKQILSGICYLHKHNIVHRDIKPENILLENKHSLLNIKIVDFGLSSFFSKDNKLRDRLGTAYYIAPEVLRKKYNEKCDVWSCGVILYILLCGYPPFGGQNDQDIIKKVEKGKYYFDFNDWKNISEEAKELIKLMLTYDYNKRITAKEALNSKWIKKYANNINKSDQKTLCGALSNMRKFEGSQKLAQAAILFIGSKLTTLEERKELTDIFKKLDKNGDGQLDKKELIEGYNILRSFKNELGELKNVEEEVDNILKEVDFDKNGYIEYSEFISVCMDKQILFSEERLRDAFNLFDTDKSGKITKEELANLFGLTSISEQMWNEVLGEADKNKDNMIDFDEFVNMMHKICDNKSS

Regarding `CC1(C)N=C(N)N=C(N)N1OCCCc1ccc(Cl)cc1Cl`, the growth inhibition in assay [1] and in assay [4] was 95% (active) in each case. Moreover, the inhibition in assay [2] is 54% (active); in assay [3], 0%. The outcome in assay [5], in assay [6], in assay [7] and in assay [8] was inactive.
Consider `O=C(CCc1cnc[nH]1)Nc1ccc(-c2cccc(-c3nc4ccccc4[nH]3)c2)cc1`, for which the growth inhibition in assay [1] was 42%; in assay [4] it was 101% (active). In addition, the inhibition was 12% in assay [2] and 4% in assay [3]. The result in assay [5], in assay [6], in assay [7] and in assay [8] was inactive.
On to `CN(CCCN(C)c1cc(NC(=O)c2ccc(F)cc2)ccn1)Cc1cccc(F)c1`, for which the figures for the growth inhibition in assay [1] and in assay [4] were 60% (active) and 83% (active), respectively. Besides, the values for the inhibition in assay [2] and in assay [3] were -5% and -1%, respectively. Further, the result in assay [5], in assay [6], in assay [7] and in assay [8] was inactive.
`COc1ccc(-c2cccc(NC(=O)c3ccc(Cl)cc3)c2)cc1CN1CCCC1`: the growth inhibition in assay [1] is 52% (active); in assay [4] it was 97% (active). Moreover, the inhibition was 55% (active) in assay [2] and -7% in assay [3]. The outcome in assay [5], in assay [6], in assay [7] and in assay [8] was inactive.
`Cc1ccc(Nc2ccnc3ccc(C(F)(F)F)cc23)cc1O`: the growth inhibition in assay [1] is 69% (active); in assay [4] it was 102% (active). In addition, the inhibition in assay [2] was 23%; in assay [3], -6%. In addition, the result in assay [5], in assay [6], in assay [7] and in assay [8] was inactive.
As to `CCNc1cc(C(=O)N[C@@H](Cc2ccccc2)[C@H](O)CN[C@@H]2CCc3ccccc32)cc(N2CCCCS2(=O)=O)c1`, the growth inhibition in assay [1] is 97% (active); in assay [4] it was 98% (active). Further, the inhibition in assay [2] is -7%; in assay [3], 4%. Also, the result in assay [5], in assay [6], in assay [7] and in assay [8] was inactive.
On to `COc1cc2nc(N3CCC(CNC(=O)c4ccc(-c5ccc(C(=O)N(C)C)cc5OCCO)cc4)CC3)nc(N)c2cc1OC`, for which the growth inhibition is 8% in assay [1] and 100% (active) in assay [4]. The inhibition in assay [2] is -7%; in assay [3] it was -1%. The outcome in assay [5], in assay [6], in assay [7] and in assay [8] was inactive.
Turning to `COc1ccc2cc(-c3nc(-c4c(Cl)cccc4Cl)[nH]c3-c3ccnc(NCCCN4CCN(C)CC4)c3)ccc2c1`, the growth inhibition was 80% (active) in assay [1] and 98% (active) in assay [4]. Moreover, the inhibition was 10% in assay [2] and -5% in assay [3]. The result in assay [5], in assay [6], in assay [7] and in assay [8] was inactive.
For `CN(c1ccc(F)cc1)S(=O)(=O)c1ccc(Cl)c(C(=O)Nc2cccc(C#N)c2)c1`, the values for the growth inhibition in assay [1] and in assay [4] were 58% (active) and 95% (active), respectively. Also, the inhibition in assay [2] was 5%; in assay [3] it was -4%. The outcome in assay [5], in assay [6], in assay [7] and in assay [8] was inactive.
In the case of `COc1ccc(-c2cc(-c3ccc(S(C)(=O)=O)cc3)cnc2N)cn1`, the growth inhibition in assay [1] was 99% (active); in assay [4], 94% (active). The inhibition in assay [2] is 5%; in assay [3], 0%. Also, the result in assay [5], in assay [6], in assay [7] and in assay [8] was inactive.
For the compound `CN1CCC(NCc2cccc(-c3cccc(S(=O)(=O)NCc4ccccc4)c3)c2)CC1`, the growth inhibition in assay [1] was 6%; in assay [4], 100% (active). For the same compound, the inhibition was 57% (active) in assay [2] and -2% in assay [3]. For the same compound, the outcome in assay [5], in assay [6], in assay [7] and in assay [8] was inactive.
For the compound `CCN(CC)CCNc1c2ccc(Cl)cc2nc2ccc(OC)nc12`, the growth inhibition was 99% (active) in assay [1] and 100% (active) in assay [4]. Moreover, the figures for the inhibition in assay [2] and in assay [3] were 20% and 2%, respectively. Moreover, the result in assay [5], in assay [6], in assay [7] and in assay [8] was inactive.
Regarding `COc1ccc2nccc([C@@H](O)CN3CCC(NC(=O)CCC(=O)c4cc(C(C)(C)C)ccc4OC)CC3)c2c1`, the results for the growth inhibition in assay [1] and in assay [4] were 51% (active) and 94% (active), respectively. Moreover, the inhibition in assay [2] is 26%; in assay [3] it was -9%. For the same compound, the result in assay [5], in assay [6], in assay [7] and in assay [8] was inactive.
For the compound `O=C(NCC1CN(Cc2ccc(N3CCCC3)o2)CCCO1)c1ccc2c(c1)OCO2` (stereo not given), the growth inhibition in assay [1] is 70% (active); in assay [4], 83% (active). Moreover, the inhibition in assay [2] is -3%; in assay [3] it was -1%. Also, the result in assay [5], in assay [6], in assay [7] and in assay [8] was inactive.
With `Cc1cccc2[nH]c(-c3ccc(-c4ccc(C(=O)NCCN5CCCC5)cc4)s3)nc12`, the results for the growth inhibition in assay [1] and in assay [4] were 13% and 100% (active), respectively. Besides, the inhibition in assay [2] was 20%; in assay [3], 3%. Also, the result in assay [5], in assay [6], in assay [7] and in assay [8] was inactive.
In the case of `O=C(Nc1ccccc1)NC1CCN(CCC2(c3ccc(Cl)c(Cl)c3)COCN(C(=O)c3ccccc3)C2)C1` (stereo not given), the growth inhibition was 81% (active) in assay [1] and 92% (active) in assay [4]. Further, the inhibition in assay [2] is 23%; in assay [3], 3%. Moreover, the outcome in assay [5], in assay [6], in assay [7] and in assay [8] was inactive.
For `Cc1ccc(CNc2ccc3ncc(-c4cccc(C(=O)NCCN(C)C)c4)n3n2)c(C)c1`, the growth inhibition in assay [1] was 78% (active); in assay [4], 100% (active). The inhibition was 97% (active) in assay [2] and -3% in assay [3]. Further, the outcome in assay [5], in assay [6], in assay [7] and in assay [8] was inactive.
For `O=C(NC1CCCC1)c1ccc(N2CCC(NCc3cccc(C(F)(F)F)c3)CC2)cc1`, the growth inhibition is 75% (active) in assay [1] and 87% (active) in assay [4]. In addition, the inhibition in assay [2] is 11%; in assay [3], 1%. Besides, the outcome in assay [5], in assay [6], in assay [7] and in assay [8] was inactive.
Consider `Cc1ccc(C(=O)Cn2nc(-c3ccc(C)c(S(=O)(=O)N4CCCC4)c3)ccc2=O)cc1`, for which the results for the growth inhibition in assay [1] and in assay [4] were 70% (active) and 94% (active), respectively. Also, the results for the inhibition in assay [2] and in assay [3] were -1% and -3%, respectively. In addition, the result in assay [5], in assay [6], in assay [7] and in assay [8] was inactive.
Regarding `COc1ccc2ncc(F)c(CCN3CCC(NCc4cnc5c(c4)NC(=O)CS5)CC3)c2c1`, the growth inhibition is 16% in assay [1] and 99% (active) in assay [4]. For the same compound, the results for the inhibition in assay [2] and in assay [3] were 16% and 3%, respectively. The result in assay [5], in assay [6], in assay [7] and in assay [8] was inactive.
